The source of these data is PubChem BioAssay.

A short description of assay [1]: resazurin metabolic signal in HepG2 cells – cell-based, resazurin fluorescence, 24 h, PK04 Diversity Set, profiling panel (AID 1172). The conditions noted are these: HepG2 viability, higher = more signal. For orientation: Resazurin is reduced to fluorescent resorufin, in cell work by metabolically active cells.
Assay [2] can be described thus: budding yeast growth changes without added modifier – OD600, strain BY4716, 24 h, basal condition, primary screen (AID 1173). The conditions noted are these: S. cerevisiae BY4716 growth, OD600, 24 h; higher = more signal, called active from +8 up or from −8 down.
A short description of assay [3]: viability profiling in MM1S myeloma cells – cell-based, resazurin fluorescence, basal, 24 h, PK04 Diversity Set, profiling panel (AID 1174).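 Also: MM1S multiple myeloma cell line.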 The conditions noted are these: higher = more signal, called active from +8 up or from −8 down.
Assay [4] concerns the target Dihydroorotate dehydrogenase (quinone), mitochondrial (Plasmodium falciparum (isolate 3D7)) (UniProt Q08210). As to the kind of experiment: inhibition of P. falciparum DHODH – biochemical, C-terminal His tag, absorbance 600 nm, primary screen (AID 1175).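 Also: recombinant parasite enzyme with a five histidine tag at its C terminus.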 To be noted: PfDHODH enzyme, DCIP absorbance 600 nm; higher = more signal, called active from +8 up or from −8 down.

A short description of assay [5]: inhibition of PAO1 biofilm formation – strain PAO1, LB-PBS medium, absorbance 600 nm, primary screen (AID 1176). To be noted: P. aeruginosa PAO1 growth/biofilm, A600, 12 h; higher = more signal.
The nature of assay [6]: growth modulation of vineyard yeast isolate – strain RM11-1a, OD600, basal, 24 h, primary screen (AID 1177).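 Also: cultures grown under basal conditions with no added stressor.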 The conditions noted are these: S. cerevisiae RM11-1a growth, OD600, 24 h; higher = more signal, called active from +8 up or from −8 down.
Assay [7] is described as follows: growth of efflux-deficient E. coli DRC39 – strain DRC39, OD650, 24 h, E. coli filamentation inducers, primary screen (AID 1178).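 Also: growth measured as culture turbidity by optical density at 650 nm.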 To be noted: E. coli DRC39 acrAB, higher = more signal, called active from +8 up or from −8 down.
Assay [8] is described as follows: growth of efflux-deficient E. coli DRC39 – strain DRC39, OD650, 48 h, E. coli filamentation inducers, primary screen (AID 1179).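 Also: screen aims at cell division blockers that make cells filament.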 The conditions noted are these: E. coli DRC39 delta-acrAB growth, higher = more signal, called active from +8 up or from −8 down.
A short description of assay [9]: viability profiling in RPMI8226 myeloma cells – cell-based, resazurin fluorescence, basal, 24 h, PK04 Diversity Set, profiling panel (AID 1180).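 Also: RPMI8826 multiple myeloma cell line at 5000 cells per well.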 The conditions noted are these: higher = more signal.
Assay [10] deals with E3 ubiquitin-protein ligase XIAP (Homo sapiens) (UniProt P98170). Kind of assay: small molecules binding XIAP protein – biophysical, small-molecule microarray, fluorescence 635 nm, primary screen (AID 1181).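 Also: score merges 667 nm emission and signal to noise over triplicate slides.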 The conditions noted are these: higher = more signal.
Chain of E3 ubiquitin-protein ligase XIAP (Homo sapiens) (P98170 whole entry, looked up, the tested form may be a part): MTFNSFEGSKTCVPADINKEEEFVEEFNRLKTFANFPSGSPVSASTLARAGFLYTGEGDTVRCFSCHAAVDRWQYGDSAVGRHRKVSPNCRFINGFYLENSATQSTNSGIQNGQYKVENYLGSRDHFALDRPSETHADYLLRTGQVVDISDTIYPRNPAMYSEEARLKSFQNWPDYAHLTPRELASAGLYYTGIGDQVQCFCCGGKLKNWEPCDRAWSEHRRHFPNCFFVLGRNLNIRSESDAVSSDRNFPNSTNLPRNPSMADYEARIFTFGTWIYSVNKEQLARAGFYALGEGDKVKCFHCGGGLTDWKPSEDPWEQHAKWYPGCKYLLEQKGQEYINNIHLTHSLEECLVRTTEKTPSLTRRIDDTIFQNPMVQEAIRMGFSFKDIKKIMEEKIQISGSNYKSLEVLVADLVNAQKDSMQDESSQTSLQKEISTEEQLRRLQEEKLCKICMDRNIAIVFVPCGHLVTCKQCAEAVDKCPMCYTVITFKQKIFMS
Assay [11] deals with XIP peptide (Xip251-270) binding. Kind of assay: XIP fragment 251-270 binding compounds – biochemical, small-molecule microarray, fluorescence 635/667 nm, 0.1 µg/mL protein, primary screen (AID 1182). To be noted: fluorescent protein binding, 635 nm, higher = more signal, called active from +8 up or from −8 down.
The subject of a further assay is XIP peptide (Xip251-270). Kind of assay: compounds binding XIP fragment 251-270 – biochemical, small-molecule microarray, fluorescence 635/667 nm, 0.5 µg/mL protein, primary screen (AID 1183). To be noted: fluorescence 635 nm, higher = more signal.
A short description of assay [12]: blood-stage malaria parasite viability loss – strain 3D7, DAPI fluorescence, 100 nL, primary screen (AID 1184).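 Also: parasites grown inside human red blood cells in medium with human serum.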 To be noted: P. falciparum 3D7 growth, 3 d, higher = more signal.
The target in assay [13] is Homeobox protein Hox-A13 (Mus musculus) (UniProt Q62424). As to the kind of experiment: disruptors of Hoxa13 oligonucleotide interaction – biochemical, fluorescence polarization, labeled oligonucleotide, primary screen (AID 1185). To be noted: Hoxa13:DNA binding, 15 min, higher = more signal, called active from +8 up or from −8 down.
Chain of Homeobox protein Hox-A13 (Mus musculus) (Q62424 whole entry, looked up): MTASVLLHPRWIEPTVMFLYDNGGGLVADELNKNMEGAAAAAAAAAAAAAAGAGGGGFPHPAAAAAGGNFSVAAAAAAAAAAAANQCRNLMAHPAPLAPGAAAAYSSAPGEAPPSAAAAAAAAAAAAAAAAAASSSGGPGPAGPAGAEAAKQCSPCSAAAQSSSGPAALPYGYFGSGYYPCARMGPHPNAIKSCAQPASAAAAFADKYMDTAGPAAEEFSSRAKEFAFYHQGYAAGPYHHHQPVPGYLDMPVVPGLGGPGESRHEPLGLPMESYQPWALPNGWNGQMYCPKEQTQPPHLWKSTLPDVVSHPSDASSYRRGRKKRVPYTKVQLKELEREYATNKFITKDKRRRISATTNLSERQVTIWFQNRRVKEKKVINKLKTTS
Assay [14] in a line: blockers of DNA damage checkpoint Chk1 activation – imaging, HeLa, hydroxyurea, phospho-Chk1 antibody, percent positive cells, primary screen (AID 1186). The conditions noted are these: hydroxyurea-induced phospho-Chk1 immunofluorescence imaging, higher = more signal.
Assay [15] is described as follows: blockers of DNA damage checkpoint Chk1 activation – imaging, HeLa, hydroxyurea, phospho-Chk1 nuclear intensity, primary screen (AID 1187). The conditions noted are these: hydroxyurea-induced phospho-Chk1 immunofluorescence imaging, higher = more signal.

Active and inactive are the calls of the source. Unless noted, no rule for the calls is given here.

Chain of Dihydroorotate dehydrogenase (quinone), mitochondrial (Plasmodium falciparum (isolate 3D7)) (Q08210 whole entry, looked up): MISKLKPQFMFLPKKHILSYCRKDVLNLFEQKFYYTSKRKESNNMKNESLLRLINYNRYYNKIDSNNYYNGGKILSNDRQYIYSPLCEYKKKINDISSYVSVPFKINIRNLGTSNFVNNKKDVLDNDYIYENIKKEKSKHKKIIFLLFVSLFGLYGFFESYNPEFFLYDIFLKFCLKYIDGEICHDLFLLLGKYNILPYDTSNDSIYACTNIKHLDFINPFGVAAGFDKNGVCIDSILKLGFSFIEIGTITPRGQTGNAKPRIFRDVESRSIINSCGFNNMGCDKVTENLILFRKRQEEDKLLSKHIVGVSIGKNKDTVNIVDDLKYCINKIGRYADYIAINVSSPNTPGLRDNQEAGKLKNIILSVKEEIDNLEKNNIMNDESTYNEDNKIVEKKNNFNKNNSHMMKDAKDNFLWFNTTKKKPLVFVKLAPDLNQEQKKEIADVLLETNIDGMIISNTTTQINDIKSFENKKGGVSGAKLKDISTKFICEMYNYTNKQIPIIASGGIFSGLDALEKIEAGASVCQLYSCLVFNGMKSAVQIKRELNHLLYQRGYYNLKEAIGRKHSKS

With `CN1CCC(CCCO)=CC1c1cccs1` (centres undefined), the z-score in [1] is -0.34; in assay [2], -0.158 (inactive); in assay [3], -0.838 (inactive); in assay [5] it was -0.377 (inactive); in assay [6], -0.842 (inactive); in [7] it was 0.212 (inactive). Also, the z-score is 0.0999 (inactive) in assay [8]; -0.707 in assay [9]; 0.896 in [12]; -4.21 (inactive) in assay [13]; 1.02 (inactive) in assay [14]; 0.692 (inactive) in assay [15]. Also, the composite z-score is -0.404 (inactive) in assay [4], -0.319 in assay [10], 0.912 (inactive) in [11] and -1 in the assay on XIP peptide (Xip251-270).
As to `CCOC(=O)C1=CC[C@H]2C(=O)N(c3ccccc3)C(=O)[C@@H]12`, the z-score is 0.119 in assay [1]; 0.206 (inactive) in assay [2]; -0.811 (inactive) in assay [3]; -0.417 (inactive) in assay [5]; -0.337 (inactive) in assay [6]; -0.809 (inactive) in [7]. In addition, the z-score in assay [8] is -1.17 (inactive); in assay [9], -0.0357; in [12] it was -0.55; in assay [13] it was -3.98 (inactive); in assay [14], 0.152 (inactive); in [15], -0.177 (inactive). The composite z-score is 0.494 (inactive) in [4], 0.154 in assay [10], 0.571 (inactive) in assay [11] and 0.903 with XIP peptide (Xip251-270).
As to `COCCCNC(=O)[C@@]1(Cc2ccccc2CN=[N+]=[N-])N=C(c2ccc(OCCCO)cc2)O[C@H]1c1ccccc1CN=[N+]=[N-]`, the z-score in assay [1] was 0.122; in [2], -1.03 (inactive); in assay [3], -1.92 (inactive); in assay [5], 0.218 (inactive); in [6] it was -0.016 (inactive); in [7], 2.15 (inactive). Also, the z-score is 0.707 (inactive) in assay [8]; -4.14 in [9]; -2.23 in [12]; -4.09 (inactive) in [13]; -0.485 (inactive) in assay [14]; -0.763 (inactive) in assay [15]. In addition, the composite z-score was 1.06 (inactive) in [4], 0.244 in assay [10], 1.01 (inactive) in [11] and 0.443 in the assay with XIP peptide (Xip251-270).
As to `COc1ccc([Si](C)(C)[C@@H]2[C@@H](CCn3cc(CCO)nn3)O[C@]3(C(=O)N(Cc4cccc(N5C(=O)c6cccc7cccc5c67)c4)c4ccccc43)[C@H]2C)cc1`, the z-score in [1] is -3.66; in assay [2], 0.348 (inactive); in assay [3] it was -6.83 (inactive); in [5] it was -0.459 (inactive); in assay [6], 1.69 (inactive); in assay [7], -0.162 (inactive). Also, the z-score was -0.831 (inactive) in assay [8]; -6.09 in assay [9]; -2.81 in [12]; -2.66 (inactive) in assay [13]; -0.953 (inactive) in [14]; -0.813 (inactive) in assay [15]. Besides, the composite z-score in assay [4] is 0.0598 (inactive); in [10], -0.0999; in assay [11] it was 1.49 (inactive); in the assay with XIP peptide (Xip251-270) it was 0.589.
Take `COc1ccc(C(O)C2C=CC3C(=O)N(C)C(=O)C3N2N(c2ccccc2)c2ccccc2)c2ccccc12` (centres undefined): the z-score in [1] was -1; in assay [2] it was 0.618 (inactive); in assay [3], -1.57 (inactive); in [5] it was 0.447 (inactive); in [6], 0.588 (inactive); in assay [7], -0.546 (inactive). Moreover, the z-score in assay [8] was -0.225 (inactive); in [9], -1.14; in assay [12] it was 0.889; in [13], -2.84 (inactive); in assay [14] it was 0.436 (inactive); in [15] it was 0.15 (inactive). The composite z-score is 0.231 (inactive) in assay [4], 0.239 in assay [10], 0.742 (inactive) in [11] and 0.763 in the assay on XIP peptide (Xip251-270).
On to `O=C1C2C=CC(C(O)c3ccc4c(c3)OCO4)N(Nc3ccc([N+](=O)[O-])cc3)C2C(=O)N1c1ccccc1` (centres undefined), for which the z-score was -0.415 in assay [1]; -0.13 (inactive) in assay [2]; -0.104 (inactive) in [3]; 0.0641 (inactive) in [5]; -0.729 (inactive) in assay [6]; -1.15 (inactive) in [7]. Further, the z-score in assay [8] was -0.411 (inactive); in assay [9], -0.56; in assay [12], -0.54; in [13], -4.87 (inactive); in assay [14] it was 0.0611 (inactive); in [15] it was -0.825 (inactive). Further, the composite z-score in assay [4] is -1.46 (inactive); in assay [10] it was 0.191; in assay [11], -0.164 (inactive); with XIP peptide (Xip251-270) it was 0.473.
`CC(C)=CCCC(C)=CC(O)C1C=CC2C(=O)N(c3ccccc3)C(=O)C2N1Nc1ccc(C(C)C)cc1` (centres undefined): the z-score is -0.307 in assay [1]; 0.125 (inactive) in assay [2]; -0.862 (inactive) in [3]; 0.0616 (inactive) in [5]; 1.47 (inactive) in assay [6]; -0.427 (inactive) in [7]. Besides, the z-score in assay [8] is -0.306 (inactive); in assay [9], -0.463; in assay [12], -0.25; in assay [13], -2.82 (inactive); in [14], 0.342 (inactive); in assay [15], 0.0288 (inactive). For the same compound, the composite z-score in assay [4] is 0.484 (inactive); in assay [10] it was -0.0382; in assay [11], 0.365 (inactive); in the assay on XIP peptide (Xip251-270) it was 0.305.
`C=CCOC(=O)[C@H]1[C@@H]2C(=O)O[C@@H](c3ccccc3)[C@@H](c3ccccc3)N2[C@@H](c2ccc(OCCOC(=O)[C@@H]3C[C@@H]4C(=O)N5CCC[C@H]5C(=O)N4[C@@H]3c3cccc(OCCO)c3)cc2)[C@]12C(=O)Nc1ccc(I)cc12`: the z-score in [1] was -0.536; in assay [2], 0.509 (inactive); in assay [3], -0.424 (inactive); in assay [5], 3.85 (inactive); in [6], 1.29 (inactive); in assay [7], 0.021 (inactive). In addition, the z-score is -0.0471 (inactive) in assay [8]; -0.442 in [9]; -1.66 in [12]; 2.03 (inactive) in assay [13]; 0.351 (inactive) in assay [14]; 0.557 (inactive) in assay [15]. For the same compound, the composite z-score in assay [4] is -0.49 (inactive); in assay [10], -0.0203; in assay [11] it was 0.108 (inactive); in the assay with XIP peptide (Xip251-270), 0.792.
Consider `O=C1C2C=CC(C(O)c3ccc(-c4ccccc4)s3)N(Nc3ccccc3)C2C(=O)N1c1ccccc1` (centres undefined), for which the z-score in assay [1] was 0.809; in assay [2], -2.18 (inactive); in [3], -0.171 (inactive); in assay [5] it was 0.282 (inactive); in assay [6], 0.119 (inactive); in assay [7] it was -0.172 (inactive). Further, the z-score was 0.7 (inactive) in assay [8]; 0.428 in [9]; -0.657 in [12]; -1.07 (inactive) in assay [13]; 0.484 (inactive) in assay [14]; 0.251 (inactive) in [15]. Also, the composite z-score was 0.569 (inactive) in assay [4], 0.59 in assay [10], 0.57 (inactive) in assay [11] and 0.769 in the assay on XIP peptide (Xip251-270).
